Experimental data taken from PubChem BioAssay (EPA / NIEHS).
Values joined by “and” are separate entries in the source; they are usually repeats but may differ in a detail not shown here. Identical values can stand only once. Where a structure was tested more than once in an assay, its records may differ in their call. Active and inactive are the calls of the source. The calls were made as follows: active = hit-call score of the fitted dose curve at least 0.9, where 1 is the maximum; inactive = score below 0.9.

Legend:
[1] = read-out: Human Leukocyte Antigen - DR isotype (HLADR), HLA-DRA (gene 3122); test: BSK_BE3C_HLADR: BioMAP Diversity Plus: BE3C Assay for Human Leukocyte Antigen - DR isotype (HLADR) Biomarker Activity (AID 2283032); conditions: primary human bronchial epithelial cells; actives raise or lower the signal
Outline: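 Signal came from an ELISA for HLA-DR in human bronchial epithelial primary cells harvested 24 h after treatment; gain- and loss-of-signal fitting used DMSO controls as reference.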

[2] = read-out: Vascular cell adhesion molecule 1 (VCAM1), VCAM1 (gene 7412); test: BSK_4H_VCAM1: BioMAP Diversity Plus: 4H Assay for Vascular cell adhesion molecule 1 (VCAM1) Biomarker Activity (AID 2283033); conditions: primary human endothelial cells (HUVEC); actives raise or lower the signal;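 as to outcome: cell-surface VCAM-1 protein measured by ELISA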
Outline: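 Endpoint derived from bidirectional fitting against DMSO controls of VCAM-1 ELISA signal in umbilical vein endothelial cells sampled at 24 h following treatment.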

[3] = read-out: Interferon-gamma inducible Protein 10 (IP10), CXCL10 (gene 3627); test: BSK_BE3C_IP10: BioMAP Diversity Plus: BE3C Assay for Interferon-gamma inducible Protein 10 (IP10) Biomarker Activity (AID 2283034); conditions: primary human bronchial epithelial cells; actives raise or lower the signal
Outline: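 Using primary human bronchial epithelial cultures, the assay captures IP-10 by ELISA one day (24 h) after exposure. Parallel SRB staining of total protein flags overt cytotoxicity. Fits run bidirectionally relative to DMSO.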

[4] = read-out: Monokine induced gamma interferon (MIG), CXCL9 (gene 4283); test: BSK_BE3C_MIG: BioMAP Diversity Plus: BE3C Assay for Monokine induced gamma interferon (MIG) Biomarker Activity (AID 2283035); conditions: primary human bronchial epithelial cells; actives raise or lower the signal;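 as to outcome: MIG protein measured by ELISA in BE3C cultures after 24 h of dosing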
Outline: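 ELISA read-out of MIG in human lung bronchial epithelial primary cultures, 24 h post-dosing. Bidirectional curve fit vs DMSO baseline.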

[5] = read-out: Transforming growth factor beta 1 (TGFb1), TGFB1 (gene 7040); test: BSK_BE3C_TGFb1: BioMAP Diversity Plus: BE3C Assay for Transforming growth factor beta 1 (TGFb1) Biomarker Activity (AID 2283036;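 as to outcome: TGF-b1 protein level measured by ELISA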); conditions: primary human bronchial epithelial cells; actives raise or lower the signal
Outline: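 In this human primary bronchial epithelial system, an ELISA quantified TGF-b1 one day after dosing. Endpoint changes in either direction were fitted relative to DMSO.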

[6] = read-out: Plasminogen activator inhibitor-1 (PAI1), SERPINE1 (gene 5054); test: BSK_BE3C_PAI1: BioMAP Diversity Plus: BE3C Assay for Plasminogen activator inhibitor-1 (PAI1) Biomarker Activity (AID 2283037); conditions: primary human bronchial epithelial cells; actives raise or lower the signal
Outline: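 PAI-1 biomarker levels in treated human bronchial epithelial cells are determined by ELISA at 24 h. Both increases and decreases relative to DMSO are fitted.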

[7] = read-out: urokinase plasminogen activator (uPA), PLAU (gene 5328); test: BSK_BE3C_uPA: BioMAP Diversity Plus: BE3C Assay for urokinase plasminogen activator (uPA) Biomarker Activity (AID 2283038); conditions: primary human bronchial epithelial cells; actives raise or lower the signal;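 as to outcome: uPA protein level quantified by ELISA in cell cultures; uPA read one day after compound addition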
Outline: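 ELISA for uPA on human primary bronchial epithelial cultures 24 h post-treatment, gain or loss against DMSO. Parallel SRB staining (0.1% after 10% TCA fixation, 560 nm) assessed overt cytotoxicity.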

[8] = read-out: Urokinase-type plasminogen activator receptor (uPAR), PLAUR (gene 5329); test: BSK_BE3C_uPAR: BioMAP Diversity Plus: BE3C Assay for Urokinase-type plasminogen activator receptor (uPAR) Biomarker Activity (AID 2283039); conditions: primary human bronchial epithelial cells; actives raise or lower the signal;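 as to outcome: uPAR protein level measured by ELISA on the cells; cells exposed to compound for one day before measurement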
Outline: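 A uPAR ELISA serves as the readout, taken 24 h after treating primary human bronchial epithelial cells. Responses in either direction are fitted against DMSO, which defines baseline activity.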

[9] = read-out: Interleukin-6 (IL6), IL6 (gene 3569); test: BSK_CASM3C_IL6: BioMAP Diversity Plus: CASM3C Assay for Interleukin-6 (IL6) Biomarker Activity for (AID 2283040); conditions: primary human coronary artery smooth muscle cells; actives raise or lower the signal

Compound: O=S(=O)(O)C(F)(F)C(F)(F)C(F)(F)C(F)(F)C(F)(F)C(F)(F)C(F)(F)C(F)(F)F
- AC50 [1]: 23.1 µM (active) [middle of 8 runs]
- outcome [2]: inactive
- AC50 [3]: 17.3 µM (active) [middle of 7 runs]
- AC50 [4]: 43.3 µM (active) [middle of 4 runs]
- outcome [4]: inactive
- AC50 [5]: 28.6 µM (active) and 12.1 µM (active) and 19.2 µM (active)
- outcome [5]: inactive
- outcome [6]: inactive
- AC50 [7]: 32 µM (active) [middle of 4 runs]
- outcome [7]: inactive
- AC50 [8]: 33.2 µM (active) and 32.7 µM (active) and 6.81 µM (active)
- outcome [8]: inactive
- outcome [9]: inactive

Compound: CCOC1Oc2ccc(OS(C)(=O)=O)cc2C1(C)C (stereo not drawn)
- AC50 [1]: 24 µM (active)
- outcome [2]: inactive
- outcome [3]: inactive
- outcome [4]: inactive
- outcome [5]: inactive
- outcome [6]: inactive
- AC50 [7]: 26.5 µM (active)
- outcome [8]: inactive
- outcome [9]: inactive

Compound: CC1(c2ccc(Oc3ccccc3)cc2)OC(=O)N(Nc2ccccc2)C1=O (stereo not drawn)
- outcome [1]: inactive
- AC50 [2]: 15.3 µM (active)
- AC50 [3]: 15 µM (active)
- outcome [4]: inactive
- outcome [5]: inactive
- outcome [6]: inactive
- outcome [7]: inactive
- outcome [8]: inactive
- outcome [9]: inactive

Compound: CNC(=O)Oc1cccc(N=CN(C)C)c1
- AC50 [1]: 26.6 µM (active)
- outcome [2]: inactive
- outcome [3]: inactive
- outcome [4]: inactive
- outcome [5]: inactive
- outcome [6]: inactive
- outcome [7]: inactive
- outcome [8]: inactive
- outcome [9]: inactive

Compound: COP(=S)(OC)Oc1ccc([N+](=O)[O-])cc1
- outcome [1]: inactive
- AC50 [2]: 20.1 µM (active)
- outcome [3]: inactive
- outcome [4]: inactive
- AC50 [5]: 9.07 µM (active)
- outcome [6]: inactive
- outcome [7]: inactive
- outcome [8]: inactive
- outcome [9]: inactive

Compound: COC(=O)c1ccccc1S(=O)(=O)NC(=O)N(C)c1nc(C)nc(OC)n1
- outcome [1]: inactive
- outcome [2]: inactive
- outcome [3]: inactive
- outcome [4]: inactive
- AC50 [5]: 0.148 µM (active)
- outcome [6]: inactive
- outcome [7]: inactive
- outcome [8]: inactive
- outcome [9]: inactive

Compound: Oc1cc(Cl)ccc1Oc1ccc(Cl)cc1Cl
- AC50 [1]: 30.3 µM (active) [middle of 4 runs]
- AC50 [2]: 23.8 µM (active) [middle of 4 runs]
- AC50 [3]: 29.3 µM (active) [middle of 4 runs]
- AC50 [4]: 36 µM (active) [middle of 4 runs]
- AC50 [5]: 27.5 µM (active) [middle of 4 runs]
- AC50 [6]: 30.1 µM (active) [middle of 4 runs]
- AC50 [7]: 31.2 µM (active) [middle of 4 runs]
- AC50 [8]: 30.5 µM (active) [middle of 4 runs]

Compound: COc1cc(OC)nc(NC(=O)NS(=O)(=O)c2cc(NC=O)ccc2C(=O)N(C)C)n1
- outcome [1]: inactive
- outcome [2]: inactive
- outcome [3]: inactive
- outcome [4]: inactive
- outcome [5]: inactive
- outcome [6]: inactive
- outcome [7]: inactive
- outcome [8]: inactive
- outcome [9]: inactive

Compound: CC1(C)C(C=C(Cl)Cl)C1C(=O)OC(C#N)c1ccc(F)c(Oc2ccccc2)c1 (stereo not drawn)
- outcome [1]: inactive
- outcome [2]: inactive
- outcome [3]: inactive
- outcome [4]: inactive
- outcome [5]: inactive
- outcome [6]: inactive
- outcome [7]: inactive
- outcome [8]: inactive
- outcome [9]: inactive

Compound: CNC(=O)/C=C(\C)OP(=O)(OC)OC
- outcome [1]: inactive
- outcome [2]: inactive
- outcome [3]: inactive
- outcome [4]: inactive
- outcome [5]: inactive
- outcome [6]: inactive
- outcome [7]: inactive
- outcome [8]: inactive
- outcome [9]: inactive

Compound: O=C(Nc1ccccc1)Nc1cnns1
- outcome [1]: inactive
- outcome [2]: inactive
- outcome [3]: inactive
- outcome [4]: inactive
- outcome [5]: inactive
- outcome [6]: inactive
- outcome [7]: inactive
- outcome [8]: inactive
- outcome [9]: inactive

Compound: OCCOc1ccccc1
- outcome [1]: inactive
- outcome [2]: inactive
- outcome [3]: inactive
- outcome [4]: inactive
- outcome [5]: inactive
- outcome [6]: inactive
- outcome [7]: inactive
- outcome [8]: inactive
- outcome [9]: inactive

Compound: O=C(O)COc1ccc(Cl)cc1Cl
- outcome [1]: inactive
- outcome [2]: inactive
- outcome [3]: inactive
- outcome [4]: inactive
- outcome [5]: inactive
- outcome [6]: inactive
- outcome [7]: inactive
- AC50 [8]: 0.152 µM (active)
- outcome [9]: inactive

Compound: O=C(O)C(F)(F)C(F)(F)C(F)(F)C(F)(F)C(F)(F)C(F)(F)C(F)(F)F
- outcome [1]: inactive
- outcome [2]: inactive
- AC50 [3]: 43.9 µM (active) [middle of 4 runs]
- outcome [3]: inactive
- outcome [4]: inactive
- outcome [5]: inactive
- outcome [6]: inactive
- outcome [7]: inactive
- outcome [8]: inactive
- outcome [9]: inactive

Compound: O=S1OCC2C(CO1)C1(Cl)C(Cl)=C(Cl)C2(Cl)C1(Cl)Cl (stereo not drawn)
- AC50 [1]: 26.6 µM (active)
- AC50 [2]: 36.5 µM (active)
- AC50 [3]: 17.8 µM (active)
- AC50 [4]: 34.4 µM (active)
- AC50 [5]: 39.1 µM (active)
- AC50 [6]: 28.8 µM (active)
- AC50 [7]: 30.3 µM (active)
- AC50 [8]: 30.7 µM (active)
- outcome [9]: inactive

Compound: O=[N+]([O-])/N=C1\NCCN1Cc1ccc(Cl)nc1
- outcome [1]: inactive
- outcome [2]: inactive
- outcome [3]: inactive
- outcome [4]: inactive
- outcome [5]: inactive
- outcome [6]: inactive
- outcome [7]: inactive
- outcome [8]: inactive
- outcome [9]: inactive

Compound: CNC(=O)Oc1ccccc1OC(C)C
- outcome [1]: inactive
- outcome [2]: inactive
- outcome [3]: inactive
- outcome [4]: inactive
- outcome [5]: inactive
- outcome [6]: inactive
- outcome [7]: inactive
- outcome [8]: inactive
- outcome [9]: inactive

Compound: CCC(C)(C)C(=O)OC1=C(c2ccc(Cl)cc2Cl)C(=O)OC12CCCCC2
- AC50 [1]: 23.5 µM (active)
- AC50 [2]: 36.6 µM (active)
- AC50 [3]: 31.3 µM (active)
- AC50 [4]: 34.2 µM (active)
- AC50 [5]: 35.7 µM (active)
- AC50 [6]: 20 µM (active)
- AC50 [7]: 31.1 µM (active)
- AC50 [8]: 36.4 µM (active)
- outcome [9]: inactive

Compound: CCOCN(C(=O)CCl)c1c(C)cccc1CC
- AC50 [1]: 15.3 µM (active)
- AC50 [2]: 19.2 µM (active)
- AC50 [3]: 16.5 µM (active)
- outcome [4]: inactive
- outcome [5]: inactive
- outcome [6]: inactive
- outcome [7]: inactive
- outcome [8]: inactive
- outcome [9]: inactive

Compound: CC(C)(C)C(O)C(Oc1ccc(Cl)cc1)n1cncn1 (stereo not drawn)
- AC50 [1]: 24.2 µM (active)
- outcome [1]: inactive
- outcome [2]: inactive
- outcome [3]: inactive
- outcome [4]: inactive
- outcome [5]: inactive
- outcome [6]: inactive
- outcome [7]: inactive
- outcome [8]: inactive
- outcome [9]: inactive

Compound: COc1nn(CSP(=S)(OC)OC)c(=O)s1
- outcome [1]: inactive
- outcome [2]: inactive
- outcome [3]: inactive
- outcome [4]: inactive
- outcome [5]: inactive
- outcome [6]: inactive
- outcome [7]: inactive
- outcome [8]: inactive
- outcome [9]: inactive

Compound: CCCN(CCOc1c(Cl)cc(Cl)cc1Cl)C(=O)n1ccnc1
- AC50 [1]: 29.3 µM (active)
- outcome [2]: inactive
- AC50 [3]: 29.9 µM (active)
- outcome [4]: inactive
- outcome [5]: inactive
- AC50 [6]: 30.9 µM (active)
- AC50 [7]: 32 µM (active)
- outcome [8]: inactive
- outcome [9]: inactive

Compound: C[C@H]1[C@H](c2ccc(Cl)cc2)SC(=O)N1C(=O)NC1CCCCC1
- AC50 [1]: 12.6 µM (active)
- AC50 [2]: 7.61 µM (active)
- outcome [3]: inactive
- outcome [4]: inactive
- outcome [5]: inactive
- AC50 [6]: 10.6 µM (active)
- outcome [7]: inactive
- outcome [8]: inactive
- AC50 [9]: 7.98 µM (active)

Compound: COP(=O)(OC)OC=C(Cl)Cl
- outcome [1]: inactive
- outcome [2]: inactive
- outcome [3]: inactive
- outcome [4]: inactive
- outcome [5]: inactive
- AC50 [6]: 20 µM (active)
- outcome [7]: inactive
- AC50 [8]: 6.12 µM (active)
- outcome [9]: inactive

Compound: CCC(C)Nc1c([N+](=O)[O-])cc(C(C)(C)C)cc1[N+](=O)[O-] (stereo not drawn)
- outcome [1]: inactive
- AC50 [2]: 15.8 µM (active)
- outcome [3]: inactive
- outcome [4]: inactive
- outcome [5]: inactive
- outcome [6]: inactive
- outcome [7]: inactive
- outcome [8]: inactive
- outcome [9]: inactive

Compound: CCOc1nc(NC)nc(NC(=O)NS(=O)(=O)c2ccccc2C(=O)OC)n1
- outcome [1]: inactive
- outcome [2]: inactive
- outcome [3]: inactive
- outcome [4]: inactive
- outcome [5]: inactive
- outcome [6]: inactive
- outcome [7]: inactive
- outcome [8]: inactive
- outcome [9]: inactive

Compound: CN1CSC(=S)N(C)C1
- AC50 [1]: 20 µM (active)
- AC50 [2]: 16.9 µM (active)
- outcome [3]: inactive
- outcome [4]: inactive
- outcome [5]: inactive
- outcome [6]: inactive
- outcome [7]: inactive
- outcome [8]: inactive
- AC50 [9]: 16.4 µM (active)
